# Columns and labels:
# Test in all cases: DAPPL (digital affinity profiling via proximity ligation, sequencing); 10 mM Tris-HCl pH 7.5, 50 mM NaCl, 1 mM DTT, 4% glycerol, room temperature, 30 min; GST-TFs on glutathione beads, 16-mer random dsDNA library, 0.1% formaldehyde crosslink after washing; high values mean tight binding
# FLI1 = target: T1, FLI1 (Homo sapiens, UniProt Q01543 1-452); conditions: protein: recombinant; tags: N-terminal GST; dsDNA, one strand shown
# T1 sequence: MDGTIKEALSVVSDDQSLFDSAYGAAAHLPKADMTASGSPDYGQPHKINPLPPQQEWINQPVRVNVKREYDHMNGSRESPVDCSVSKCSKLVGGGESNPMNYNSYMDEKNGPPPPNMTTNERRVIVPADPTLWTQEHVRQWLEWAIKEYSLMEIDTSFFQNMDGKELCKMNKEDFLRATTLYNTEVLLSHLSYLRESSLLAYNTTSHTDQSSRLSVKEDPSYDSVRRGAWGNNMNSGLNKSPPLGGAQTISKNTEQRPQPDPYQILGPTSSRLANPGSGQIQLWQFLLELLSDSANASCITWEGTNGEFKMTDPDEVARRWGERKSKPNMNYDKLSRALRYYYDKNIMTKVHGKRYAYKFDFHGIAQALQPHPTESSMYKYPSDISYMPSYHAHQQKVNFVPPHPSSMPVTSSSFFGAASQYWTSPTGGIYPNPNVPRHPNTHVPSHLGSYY
# Outline: (§1)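 Pools were built from human transcription factors expressed in yeast as GST fusions, captured on glutathione beads and DNA-barcoded, along with a tag-only sample. Incubation with 200 nmole of a 16-mer random double-stranded DNA library lasted 30 min at room temperature in Tris/NaCl/DTT/glycerol buffer, and was followed by washing, 0.1% formaldehyde crosslinking, proximity ligation, PCR amplification and Illumina NextSeq500 sequencing. Binding signal is the quotient of each hexamer's read frequency for a factor and its frequency for the tag-only sample.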
# ELK1 = target: T2, ELK1 (Homo sapiens, UniProt P19419 1-428); conditions: protein: recombinant; tags: N-terminal GST; dsDNA, one strand shown
# T2 sequence: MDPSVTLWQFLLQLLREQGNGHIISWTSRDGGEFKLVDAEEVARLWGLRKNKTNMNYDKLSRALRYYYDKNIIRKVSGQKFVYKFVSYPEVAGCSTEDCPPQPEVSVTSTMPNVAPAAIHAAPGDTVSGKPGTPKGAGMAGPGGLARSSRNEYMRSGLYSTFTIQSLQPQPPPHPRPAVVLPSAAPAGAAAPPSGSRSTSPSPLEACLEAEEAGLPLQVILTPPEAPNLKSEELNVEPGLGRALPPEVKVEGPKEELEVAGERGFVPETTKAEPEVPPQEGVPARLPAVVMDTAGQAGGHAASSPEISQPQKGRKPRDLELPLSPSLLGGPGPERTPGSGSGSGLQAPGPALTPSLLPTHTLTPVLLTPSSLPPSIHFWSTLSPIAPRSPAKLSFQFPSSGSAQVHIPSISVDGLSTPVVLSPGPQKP
# Outline: as §1
# GABPA = target: T3, GABPA (Homo sapiens, UniProt Q06546 1-454); conditions: protein: recombinant; tags: N-terminal GST; dsDNA, one strand shown
# T3 sequence: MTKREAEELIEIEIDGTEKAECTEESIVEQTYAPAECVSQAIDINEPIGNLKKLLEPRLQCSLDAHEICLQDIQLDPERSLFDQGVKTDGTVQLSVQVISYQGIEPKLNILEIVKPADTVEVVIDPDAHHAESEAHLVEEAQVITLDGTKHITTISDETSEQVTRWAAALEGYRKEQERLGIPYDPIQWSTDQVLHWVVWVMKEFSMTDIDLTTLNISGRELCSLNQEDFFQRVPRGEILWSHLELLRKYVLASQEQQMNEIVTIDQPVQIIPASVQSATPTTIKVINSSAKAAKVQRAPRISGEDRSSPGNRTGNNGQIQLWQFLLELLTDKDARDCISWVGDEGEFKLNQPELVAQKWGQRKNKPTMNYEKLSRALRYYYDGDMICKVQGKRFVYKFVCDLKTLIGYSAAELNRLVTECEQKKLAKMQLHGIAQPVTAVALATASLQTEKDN
# Outline: as §1
# ERG = target: T4, ERG (Homo sapiens, UniProt P11308 1-479); conditions: protein: recombinant; tags: N-terminal GST; dsDNA, one strand shown
# T4 sequence: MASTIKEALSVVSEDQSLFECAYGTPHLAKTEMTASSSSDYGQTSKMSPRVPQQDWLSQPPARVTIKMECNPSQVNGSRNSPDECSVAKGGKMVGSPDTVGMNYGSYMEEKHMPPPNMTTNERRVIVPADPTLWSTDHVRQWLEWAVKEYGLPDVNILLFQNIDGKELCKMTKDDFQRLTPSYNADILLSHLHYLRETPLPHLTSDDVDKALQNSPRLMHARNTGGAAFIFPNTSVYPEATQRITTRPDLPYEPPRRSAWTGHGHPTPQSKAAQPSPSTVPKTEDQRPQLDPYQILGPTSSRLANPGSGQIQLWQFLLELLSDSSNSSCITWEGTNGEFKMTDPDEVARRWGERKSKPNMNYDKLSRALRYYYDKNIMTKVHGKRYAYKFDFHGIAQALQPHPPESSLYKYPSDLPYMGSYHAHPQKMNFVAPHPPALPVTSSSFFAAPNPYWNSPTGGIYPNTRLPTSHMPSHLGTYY
# Outline: as §1
# ELF1 = ELF1 (Homo sapiens, UniProt P32519 1-619); conditions: protein: recombinant; tags: N-terminal GST; dsDNA, one strand shown
# Outline: as §1
# EHF = target: T5, EHF (Homo sapiens, UniProt Q9NZC4 1-300); conditions: protein: recombinant; tags: N-terminal GST; dsDNA, one strand shown
# T5 sequence: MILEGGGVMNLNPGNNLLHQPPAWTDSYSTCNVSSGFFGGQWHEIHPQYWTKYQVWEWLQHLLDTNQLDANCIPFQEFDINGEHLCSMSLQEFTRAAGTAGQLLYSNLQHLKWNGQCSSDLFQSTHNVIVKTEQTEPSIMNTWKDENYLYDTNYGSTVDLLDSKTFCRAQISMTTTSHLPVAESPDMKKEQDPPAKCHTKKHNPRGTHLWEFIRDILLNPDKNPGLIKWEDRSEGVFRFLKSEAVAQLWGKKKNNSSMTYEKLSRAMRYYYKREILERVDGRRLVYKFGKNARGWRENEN
# Outline: as §1
# SPI1 = SPI1 (Homo sapiens, UniProt P17947 1-270); conditions: protein: recombinant; tags: N-terminal GST; dsDNA, one strand shown
# Outline: as §1
# SPIB = SPIB (Homo sapiens, UniProt Q01892 1-262); conditions: protein: recombinant; tags: N-terminal GST; dsDNA, one strand shown
# Outline: as §1
# ELK3 = target: T6, ELK3 (Homo sapiens, UniProt P41970 1-407); conditions: protein: recombinant; tags: N-terminal GST; dsDNA, one strand shown
# T6 sequence: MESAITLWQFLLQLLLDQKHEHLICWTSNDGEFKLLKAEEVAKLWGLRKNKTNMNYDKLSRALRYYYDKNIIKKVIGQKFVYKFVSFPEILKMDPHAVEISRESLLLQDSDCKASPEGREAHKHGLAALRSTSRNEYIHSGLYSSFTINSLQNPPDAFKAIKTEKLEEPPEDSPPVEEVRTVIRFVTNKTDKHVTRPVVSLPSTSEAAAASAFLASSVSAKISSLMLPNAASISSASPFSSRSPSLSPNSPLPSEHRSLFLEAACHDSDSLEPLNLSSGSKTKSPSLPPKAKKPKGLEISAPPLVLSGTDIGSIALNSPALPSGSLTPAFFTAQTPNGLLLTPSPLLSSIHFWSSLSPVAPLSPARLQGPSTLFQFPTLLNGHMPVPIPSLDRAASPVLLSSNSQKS
# Outline: as §1
# FEV = target: T7, FEV (Homo sapiens, UniProt Q99581 1-238); conditions: protein: recombinant; tags: N-terminal GST; dsDNA, one strand shown
# T7 sequence: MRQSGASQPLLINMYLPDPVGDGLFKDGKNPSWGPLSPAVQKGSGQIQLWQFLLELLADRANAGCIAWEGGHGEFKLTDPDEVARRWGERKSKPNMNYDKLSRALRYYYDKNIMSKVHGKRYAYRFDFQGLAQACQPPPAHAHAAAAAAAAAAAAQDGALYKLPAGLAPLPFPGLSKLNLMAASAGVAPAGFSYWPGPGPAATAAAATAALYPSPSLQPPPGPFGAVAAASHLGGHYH
# Outline: as §1
# ETV5 = ETV5 (Homo sapiens, UniProt P41161 1-510); conditions: protein: recombinant; tags: N-terminal GST; dsDNA, one strand shown
# Outline: as §1
# HSF1 = HSF1 (Homo sapiens, UniProt Q00613 1-529); conditions: protein: recombinant; tags: N-terminal GST; chain copies: 3; dsDNA, one strand shown
# Outline: as §1
# SPIC = target: T8, SPIC (Homo sapiens, UniProt Q8N5J4 1-248); conditions: protein: recombinant; tags: N-terminal GST; dsDNA, one strand shown
# T8 sequence: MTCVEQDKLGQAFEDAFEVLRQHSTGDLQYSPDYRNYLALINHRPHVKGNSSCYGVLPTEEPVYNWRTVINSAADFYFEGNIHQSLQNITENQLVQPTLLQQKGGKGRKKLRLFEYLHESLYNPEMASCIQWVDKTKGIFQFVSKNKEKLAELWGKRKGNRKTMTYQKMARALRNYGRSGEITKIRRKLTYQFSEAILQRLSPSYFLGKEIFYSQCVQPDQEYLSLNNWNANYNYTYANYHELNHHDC
# Outline: as §1
# ELF4 = ELF4 (Homo sapiens, UniProt Q99607 1-663); conditions: protein: recombinant; tags: N-terminal GST; dsDNA, one strand shown
# Outline: as §1
# ELK4 = target: T9, ELK4 (Homo sapiens, UniProt P28324-2 1-405); conditions: protein: recombinant; tags: N-terminal GST; dsDNA, one strand shown
# T9 sequence: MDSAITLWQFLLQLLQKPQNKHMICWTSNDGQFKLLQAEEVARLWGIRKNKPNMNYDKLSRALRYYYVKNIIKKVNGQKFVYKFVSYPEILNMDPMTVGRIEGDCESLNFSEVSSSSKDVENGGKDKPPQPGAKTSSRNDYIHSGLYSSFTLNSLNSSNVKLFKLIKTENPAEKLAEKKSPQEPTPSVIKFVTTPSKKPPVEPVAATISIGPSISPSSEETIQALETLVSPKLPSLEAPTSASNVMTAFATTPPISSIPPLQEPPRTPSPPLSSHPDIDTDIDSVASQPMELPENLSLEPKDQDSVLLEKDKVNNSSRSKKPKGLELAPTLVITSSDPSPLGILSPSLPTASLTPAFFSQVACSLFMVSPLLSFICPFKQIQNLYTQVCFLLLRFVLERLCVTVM
# Outline: as §1
# ETV2 = target: T10, ETV2 (Homo sapiens, UniProt O00321 1-342); conditions: protein: recombinant; tags: N-terminal GST; dsDNA, one strand shown
# T10 sequence: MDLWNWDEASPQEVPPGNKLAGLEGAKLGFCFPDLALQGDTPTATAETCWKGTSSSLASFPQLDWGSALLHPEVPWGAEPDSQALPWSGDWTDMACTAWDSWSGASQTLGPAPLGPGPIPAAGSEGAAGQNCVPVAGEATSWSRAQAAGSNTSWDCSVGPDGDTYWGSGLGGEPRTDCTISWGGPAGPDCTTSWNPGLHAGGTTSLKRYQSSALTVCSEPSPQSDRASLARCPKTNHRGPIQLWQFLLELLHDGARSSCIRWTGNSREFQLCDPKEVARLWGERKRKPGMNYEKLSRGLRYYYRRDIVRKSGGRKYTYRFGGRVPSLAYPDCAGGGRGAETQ
# Outline: as §1
# ELF3 = target: T11, ELF3 (Homo sapiens, UniProt P78545 1-371); conditions: protein: recombinant; tags: N-terminal GST; dsDNA, one strand shown
# T11 sequence: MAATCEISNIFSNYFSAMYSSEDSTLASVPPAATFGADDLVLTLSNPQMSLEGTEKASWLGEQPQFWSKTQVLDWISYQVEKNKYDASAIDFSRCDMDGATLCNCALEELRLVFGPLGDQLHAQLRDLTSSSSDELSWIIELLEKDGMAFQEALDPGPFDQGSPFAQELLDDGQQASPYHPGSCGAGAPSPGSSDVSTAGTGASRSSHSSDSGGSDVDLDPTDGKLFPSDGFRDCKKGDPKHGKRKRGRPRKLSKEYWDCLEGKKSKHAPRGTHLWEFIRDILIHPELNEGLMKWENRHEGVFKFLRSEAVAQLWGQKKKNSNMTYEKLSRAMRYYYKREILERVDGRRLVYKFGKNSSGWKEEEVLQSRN
# Outline: as §1
# CRX = CRX (Homo sapiens, UniProt O43186 1-299); conditions: protein: recombinant; tags: N-terminal GST; dsDNA, one strand shown
# Outline: as §1
# ETV1 = ETV1 (Homo sapiens, UniProt P50549 1-477); conditions: protein: recombinant; tags: N-terminal GST; dsDNA, one strand shown
# Outline: as §1
# Sequence of ELF4 (Q99607 whole entry): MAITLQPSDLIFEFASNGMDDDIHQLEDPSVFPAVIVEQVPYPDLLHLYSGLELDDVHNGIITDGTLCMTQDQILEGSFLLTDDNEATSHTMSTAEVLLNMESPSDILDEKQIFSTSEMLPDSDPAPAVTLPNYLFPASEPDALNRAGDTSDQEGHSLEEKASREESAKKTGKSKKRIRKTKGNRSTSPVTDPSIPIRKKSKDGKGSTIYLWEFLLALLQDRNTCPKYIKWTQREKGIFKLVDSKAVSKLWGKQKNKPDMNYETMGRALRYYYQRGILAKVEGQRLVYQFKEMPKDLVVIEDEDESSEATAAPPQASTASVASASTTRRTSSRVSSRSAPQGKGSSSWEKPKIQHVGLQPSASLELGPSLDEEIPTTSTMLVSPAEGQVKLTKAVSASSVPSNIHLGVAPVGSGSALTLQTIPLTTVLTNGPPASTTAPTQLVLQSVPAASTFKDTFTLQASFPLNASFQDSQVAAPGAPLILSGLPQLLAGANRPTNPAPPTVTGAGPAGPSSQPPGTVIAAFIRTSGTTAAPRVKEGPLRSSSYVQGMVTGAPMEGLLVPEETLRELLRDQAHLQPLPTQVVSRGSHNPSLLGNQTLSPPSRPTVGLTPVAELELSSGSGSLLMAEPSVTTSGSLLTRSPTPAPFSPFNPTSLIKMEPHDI
# Sequence of ETV1 (P50549 whole entry): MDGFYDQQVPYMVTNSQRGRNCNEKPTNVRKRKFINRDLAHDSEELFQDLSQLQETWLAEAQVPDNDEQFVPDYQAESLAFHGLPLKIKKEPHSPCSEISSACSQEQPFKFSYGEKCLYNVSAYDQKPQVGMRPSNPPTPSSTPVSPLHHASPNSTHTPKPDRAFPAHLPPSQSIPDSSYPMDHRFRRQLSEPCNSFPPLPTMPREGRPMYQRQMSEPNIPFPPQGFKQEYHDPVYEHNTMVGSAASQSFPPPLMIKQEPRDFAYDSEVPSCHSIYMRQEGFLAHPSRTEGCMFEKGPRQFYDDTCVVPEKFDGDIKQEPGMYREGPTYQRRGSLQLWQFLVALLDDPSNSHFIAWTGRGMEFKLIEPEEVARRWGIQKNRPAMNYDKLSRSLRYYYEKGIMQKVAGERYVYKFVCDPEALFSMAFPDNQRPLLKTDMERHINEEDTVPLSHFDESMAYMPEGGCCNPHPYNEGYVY
# Sequence of ELF1 (P32519 whole entry): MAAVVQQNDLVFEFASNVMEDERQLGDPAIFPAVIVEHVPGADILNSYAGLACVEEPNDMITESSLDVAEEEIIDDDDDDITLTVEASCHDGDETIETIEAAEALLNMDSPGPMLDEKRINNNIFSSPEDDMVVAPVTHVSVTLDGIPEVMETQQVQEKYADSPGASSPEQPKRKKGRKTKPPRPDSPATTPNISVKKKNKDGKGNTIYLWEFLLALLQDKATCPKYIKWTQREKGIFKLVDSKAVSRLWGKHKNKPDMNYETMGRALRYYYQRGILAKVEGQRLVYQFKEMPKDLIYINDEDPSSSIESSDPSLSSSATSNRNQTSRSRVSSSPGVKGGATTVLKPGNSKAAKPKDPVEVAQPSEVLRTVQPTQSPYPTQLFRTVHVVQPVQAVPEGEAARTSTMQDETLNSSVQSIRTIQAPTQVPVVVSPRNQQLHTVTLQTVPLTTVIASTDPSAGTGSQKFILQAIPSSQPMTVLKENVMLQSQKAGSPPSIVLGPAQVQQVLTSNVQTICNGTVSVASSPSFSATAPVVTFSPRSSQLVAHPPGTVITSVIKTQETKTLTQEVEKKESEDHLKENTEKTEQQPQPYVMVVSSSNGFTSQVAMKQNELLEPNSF
# Sequence of CRX (O43186 whole entry): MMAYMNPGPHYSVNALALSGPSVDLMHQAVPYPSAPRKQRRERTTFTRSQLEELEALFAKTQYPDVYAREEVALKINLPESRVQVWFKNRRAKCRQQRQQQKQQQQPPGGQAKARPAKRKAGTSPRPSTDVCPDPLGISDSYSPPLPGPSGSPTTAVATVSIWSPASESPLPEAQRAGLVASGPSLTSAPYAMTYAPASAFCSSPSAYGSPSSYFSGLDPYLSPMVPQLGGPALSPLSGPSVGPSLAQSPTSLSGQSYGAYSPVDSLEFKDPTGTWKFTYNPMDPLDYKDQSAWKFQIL
# Sequence of SPIB (Q01892 whole entry): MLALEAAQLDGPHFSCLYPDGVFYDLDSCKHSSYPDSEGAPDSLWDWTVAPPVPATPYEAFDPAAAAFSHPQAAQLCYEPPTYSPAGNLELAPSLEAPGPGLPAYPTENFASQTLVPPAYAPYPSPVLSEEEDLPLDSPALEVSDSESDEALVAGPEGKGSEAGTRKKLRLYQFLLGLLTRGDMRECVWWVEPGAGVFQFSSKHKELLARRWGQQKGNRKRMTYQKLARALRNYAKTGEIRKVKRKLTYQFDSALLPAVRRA
# Sequence of ETV5 (P41161 whole entry): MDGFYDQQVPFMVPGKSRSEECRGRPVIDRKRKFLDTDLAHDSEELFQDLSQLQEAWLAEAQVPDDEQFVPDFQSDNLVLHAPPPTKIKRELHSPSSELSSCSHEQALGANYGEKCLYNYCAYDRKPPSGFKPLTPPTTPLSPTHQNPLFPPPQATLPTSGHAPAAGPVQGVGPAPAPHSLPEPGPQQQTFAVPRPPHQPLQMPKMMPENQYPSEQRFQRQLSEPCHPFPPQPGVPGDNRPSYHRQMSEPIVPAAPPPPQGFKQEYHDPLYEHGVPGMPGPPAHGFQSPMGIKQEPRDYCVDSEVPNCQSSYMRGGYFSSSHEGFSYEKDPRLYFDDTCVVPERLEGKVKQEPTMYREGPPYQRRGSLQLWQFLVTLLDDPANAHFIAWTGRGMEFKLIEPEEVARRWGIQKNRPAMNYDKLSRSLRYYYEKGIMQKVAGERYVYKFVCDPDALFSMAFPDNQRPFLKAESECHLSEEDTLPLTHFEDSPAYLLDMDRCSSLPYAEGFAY
# Sequence of HSF1 (Q00613 whole entry): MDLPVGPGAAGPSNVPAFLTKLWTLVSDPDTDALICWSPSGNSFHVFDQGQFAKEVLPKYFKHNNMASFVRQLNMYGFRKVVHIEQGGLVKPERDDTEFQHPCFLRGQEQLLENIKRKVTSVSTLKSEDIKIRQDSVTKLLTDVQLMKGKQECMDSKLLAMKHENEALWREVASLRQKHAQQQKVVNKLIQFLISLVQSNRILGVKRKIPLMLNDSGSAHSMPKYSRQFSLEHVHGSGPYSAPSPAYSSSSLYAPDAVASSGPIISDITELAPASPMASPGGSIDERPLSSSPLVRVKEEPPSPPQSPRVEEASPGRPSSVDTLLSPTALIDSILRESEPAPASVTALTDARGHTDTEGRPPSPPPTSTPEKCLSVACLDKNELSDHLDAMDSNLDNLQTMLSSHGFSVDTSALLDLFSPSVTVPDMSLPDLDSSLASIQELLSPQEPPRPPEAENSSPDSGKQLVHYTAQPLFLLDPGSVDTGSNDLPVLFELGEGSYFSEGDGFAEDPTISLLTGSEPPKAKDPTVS
sequence,measurement,setting,value
CGCCTA,binding signal,FLI1,"1.17 fold enrichment (6-mer frequency, TF over GST control)"
same,binding signal,ELK1,"1.19 fold enrichment (6-mer frequency, TF over GST control)"
same,binding signal,GABPA,"1.15 fold enrichment (6-mer frequency, TF over GST control)"
same,binding signal,ERG,"1.14 fold enrichment (6-mer frequency, TF over GST control)"
same,binding signal,ELF1,"1.16 fold enrichment (6-mer frequency, TF over GST control)"
same,binding signal,EHF,"1.23 fold enrichment (6-mer frequency, TF over GST control)"
same,binding signal,SPI1,"1.13 fold enrichment (6-mer frequency, TF over GST control)"
same,binding signal,SPIB,"1.22 fold enrichment (6-mer frequency, TF over GST control)"
same,binding signal,ELK3,"1.24 fold enrichment (6-mer frequency, TF over GST control)"
same,binding signal,FEV,"1.11 fold enrichment (6-mer frequency, TF over GST control)"
same,binding signal,ETV5,"1.18 fold enrichment (6-mer frequency, TF over GST control)"
same,binding signal,HSF1,"1.15 fold enrichment (6-mer frequency, TF over GST control)"
same,binding signal,SPIC,"1.36 fold enrichment (6-mer frequency, TF over GST control)"
same,binding signal,ELF4,"1.12 fold enrichment (6-mer frequency, TF over GST control)"
same,binding signal,ELK4,"1.28 fold enrichment (6-mer frequency, TF over GST control)"
same,binding signal,ETV2,"1.13 fold enrichment (6-mer frequency, TF over GST control)"
same,binding signal,ELF3,"1.06 fold enrichment (6-mer frequency, TF over GST control)"
same,binding signal,CRX,"1.18 fold enrichment (6-mer frequency, TF over GST control)"
same,binding signal,ETV1,"1.12 fold enrichment (6-mer frequency, TF over GST control)"

# — PMC7862700, “An all-to-all approach to the identification of sequence-specific readers for epigenetic DNA modifications on cytosine”
